Screens from PubChem.
Shown are actives, neighbours in structure and some others; about 3.7% of the full set was active somewhere.
Anthrax LF inh2: blocks Bacillus anthracis lethal factor protease. multiplex microsphere protease cleavage assay, LF. AID 588501. inhibition, % at 10 µM. 360,000 tested, 0.12% active; note: plate controls were buffer without enzyme for full effect and enzyme alone for no effect
MazF activator: MazEF (E. coli) toxin RNase activation | FAM/BHQ RNA-DNA oligo cleavage fluorescence, 5 h | activation, % at 20 µM | 350,000 tested, 0.32% active | AID 504720; in the data active = activation above about 50%
Target sequence (P0AE70 whole entry, looked up): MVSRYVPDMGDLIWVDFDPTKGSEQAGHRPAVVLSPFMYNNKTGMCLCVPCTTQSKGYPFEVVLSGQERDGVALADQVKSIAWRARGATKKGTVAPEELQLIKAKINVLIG
BoNT A protease: inhibitors of Botulinum neurotoxin A light chain protease; multiplex microsphere protease substrate cleavage, flow cytometry; inhibition, % at 10 µM; 360,000 tested, 0.17% active; AID 588499; note: plate controls were buffer without enzyme for full effect and enzyme alone for no effect
BoNT-F LC inh: blocks Botulinum neurotoxin F light chain protease; Multiplex microsphere protease cleavage assay, flow cytometry; 360,000 tested, 0.22% active; AID 588497; inhibition, % at 10 µM; in the data active = inhibition above about 35%, passing the limit was not always enough; inconclusive = no clear call, values can overlap the other calls; note: plate controls were buffer without enzyme for full effect and enzyme alone for no effect
Bead autofluor: compound fluorescence in toxin protease inhibitor counterscreen; compound autofluorescence counterscreen, microsphere flow cytometry; active compounds read high; 360,000 tested, 3.1% active; fluorescence intensity (test concentration not listed); in the data active = fluorescence intensity above about 16000; inconclusive = no clear call, values can overlap the other calls
* = called active by the depositor; ? = inconclusive; · = no result given. Cut-off read from the data, not from the text of the source, unless noted: active = inhibition above about 30%; inconclusive = no clear call, values can overlap the other calls; inactive = below that.

SMILES	Anthrax LF inh2	MazF activator	BoNT A protease	BoNT-F LC inh	Bead autofluor
CCN(CC)C(=O)c1ccc(Nc2nnc(C)c3ccccc23)cc1	0	3	-2	-3	24503*
COCCCNC(=O)CCc1nc2cccnc2n1Cc1ccccc1	-2	0	0	-2	23819*
Cc1cccc(C)c1NC(=O)CSc1nc2ccccc2c(=O)[nH]1	0	6	?	-1	22821*
CCc1c(C)nc(N)nc1N1N=C1SC	3	3	-1	-1	5437
Cc1ccc(-n2c(C(C)n3nc(C)c([N+](=O)[O-])c3C)n[nH]c2=S)cc1 (stereo unspecified)	2	3	1	0	19726*
O=C(c1cc(-c2cccs2)nc2ccccc12)N1CCN(S(=O)(=O)c2cccc(F)c2)CC1	-6	-4	0	3	2328
CC(C)(C)OC(=O)N[C@@H](Cc1ccccc1)c1nnc(SCC(=O)c2ccc(Cl)cc2)o1	-2	-1	3	2	19238*
CCc1nc2ccc(C(=O)NCCC(C)C)cn2c1N(C)Cc1ccc(OC)cc1	-7	·	0	-2	3099
CC1=C(C(=O)N(C(C)C)C(C)C)CC(CC(=O)NCc2ccco2)C(=O)N1CCC1=CCCCC1 (stereo unspecified)	-7	·	1	1	5154
CCOC(=O)C1Oc2ccccc2C(c2cccc3ccccc23)=C1C(=O)OC (stereo unspecified)	-2	146*	0	-6	3818
CC(C(=O)NC1CCCC1)N1CCN(Cc2ccccc2)CC1 (stereo unspecified)	2	10	0	-3	4743
COc1ccccc1-c1nc(S(=O)(=O)c2ccccc2)c(N2CCCCC2)o1	-11	1	2	5	3613
O=C(COC(=O)C1CCN(S(=O)(=O)c2cccs2)CC1)c1ccc2c(c1)OCCO2	-8	-5	1	-13	4416
CCCN1CCN(c2nc3c([nH]2)c(=N)ncn3CC(O)CO)CC1 (stereo unspecified)	-2	1	-1	-5	3617
CC(C)C[C@H]1CN(CCCC[C@H]2CNC(=O)C(=O)N2CC2CCCCC2)C(=O)C(=O)N1CCc1ccc(O)cc1	-5	·	0	3	5868
Cc1nn(Cc2ccc([N+](=O)[O-])cc2)c(=O)n1-c1ccccc1	-10	-3	?	10	17702*
O=C(Nc1ccc(Cl)c(C(F)(F)F)c1)C1Cc2c(-c3ccc4c(c3)OCO4)ccnc2O1 (stereo unspecified)	-3	·	0	-4	3541
COC(=O)Nc1ccc(OC)c(OC)c1	2	-4	0	-1	10028
O=C(Nc1ncc2c(n1)-c1ccccc1OC2)c1ccc(Cl)cc1Cl	-1	10	1	1	16392*
COc1ccc(Cn2c(SCc3ccc(C)cc3)nc3cc(OC)c(OC)cc3c2=N)cc1Cl	-2	-66	-1	-4	16606*
CCCCCOc1ccc(C(=O)NCC2(c3ccccc3)CCOCC2)cc1	-6	-6	-2	-2	16606*
O=C(CCS(=O)(=O)Cc1ccc(Cl)cc1)NCCCN1CCN(c2ccccc2F)CC1	0	8	-3	-6	22031*
Cc1csc(NC(=O)CSc2nnc(-c3ccc(S(=O)(=O)N4CCCC4)cc3)o2)n1	-1	-21	0	-5	10686
[N-]=[N+]=NC(c1ccccc1)C(NC(=O)c1cc(C(F)(F)F)cc(C(F)(F)F)c1)c1ccccc1 (stereo unspecified)	-8	·	1	-5	6263
O=C(N1CCOCC1)n1nnc2ccccc21	0	3	-1	-2	22842*
SMILES	Anthrax LF inh2	MazF activator	BoNT A protease	BoNT-F LC inh	Bead autofluor
CCc1ccc(C(C)NC(=O)Cn2cnc3c(=O)n(C)c(=O)n(C)c32)cc1 (stereo unspecified)	-1	1	0	0	16189*
COc1cc(/C=N/NC(=O)COc2ccccc2C)ccc1OC(=O)c1cccs1	-2	-14	?	0	22564*
COc1ccc2nc(NC(=O)c3cc(C)oc3C)sc2c1	-9	3	-1	-7	?
COC(=O)CSc1cc(C)nc(SC)n1	3	0	-2	-2	20467*
CC(C)(C)N(Cc1ccccc1)C(=O)COC(=O)/C=C/c1ccc2c(c1)OCO2	4	-13	2	-2	8789
CCOc1ccccc1NC(=O)CSc1nnc(-c2ccco2)n1Cc1ccco1	-12	-1	2	2	21394*
CCCCSC1=NN1c1nc(N)nc(C)c1CC	-2	6	3	7	22245*
COc1cc(C2C(C#N)=C(N)Oc3cc(O)ccc32)cc2c1OCO2 (stereo unspecified)	-2	10	0	4	3564
Cc1cc(NC(=O)c2ccccc2)no1	0	4	-2	6	3880
COC(=O)CSc1nnc(-c2ccc3c(c2)OCO3)n1C	-2	-7	1	-16	2903
COc1ccc(-c2ccccc2C2=CC(=O)CC(C)(C)C2=O)cc1	22	7	18	8	3662
CCCCOc1ccccc1C1C(C(=O)OC)=C(C)N(C)C(C)=C1C(=O)OC	1	-8	0	-2	22647*
COc1ccc(Cn2c(CCC(=O)Nc3ccc(CC#N)cc3)nc3cccnc32)cc1	-2	-1	2	1	22433*
CSCCC(NC(=O)c1ccccc1)C(=O)N1CCN(C(C)=O)CC1 (stereo unspecified)	-12	-3	-1	-10	3192
COc1ccc(C)cc1N(C(=O)c1ccco1)C(C(=O)NC1CCCC1)c1ccc(N2CCOCC2)cc1 (stereo unspecified)	-2	-5	-2	-5	4916
COc1ccc(S(=O)(=O)N2CCCCC2c2cc(C(=O)NCc3cccnc3)no2)cc1 (stereo unspecified)	7	·	1	3	3787
O=C(c1cc2ccccc2oc1=O)N1CCOCC1	-6	-3	0	0	3762
C=CCN1CC(c2nc3ccccc3n2Cc2cccc3ccccc23)CC1=O (stereo unspecified)	-1	4	-1	-3	19853*
CSc1nc(C)cc(SCC(=O)Nc2ccccc2)n1	1	-9	-1	-3	23915*
Cc1nnc(NC(=O)C2CCCC2)s1	0	6	1	-2	5972
Cc1cc(C)c(C(=O)CSc2nc3ccccc3c(=O)[nH]2)cc1C	-2	4	-1	-5	4376
Cc1[nH]n(C(N)=S)c(=O)c1N=Nc1ccc(S(=O)(=O)N2CCCCCC2)cc1	-3	-1	?	-12	21910*
c1coc(CN(Cc2ccco2)c2ncnc3c2oc2ccccc23)c1	-3	-3	1	-1	19845*
COc1ccc(C)cc1NC(=O)C1CC(=O)OC12CCCCC2 (stereo unspecified)	-1	-3	-1	-1	22901*
COc1ccccc1/C=C1/SC(=S)N(CCC(=O)Nc2cccnc2)C1=O	-1	435*	1	0	5271
SMILES	Anthrax LF inh2	MazF activator	BoNT A protease	BoNT-F LC inh	Bead autofluor
COc1ccccc1-c1c(C)nn2c(N)c(-c3ccccc3)cnc12	-1	6	1	19	4105
CCOC(=O)N1CCN(C(=O)C2CCN(S(=O)(=O)c3c(C)cc(C)cc3C)CC2)CC1	2	-5	-2	-5	16613*
CCc1nc2ccc(C(=O)N(C)CCN(C)C)cn2c1N(C)Cc1cc2ccccc2s1	-14	·	0	-4	4240
Cc1cc(C)cc(NC(=O)CSc2nnc(-c3ccccc3Br)o2)c1	-2	2	1	1	21943*
CN1CCN(CCC(=O)Nc2ccc(OCc3ccccc3)cc2)CC1	4	4	0	6	5490
CC1(C(=O)NS(=O)(=O)c2cccc(C#N)c2)CCN1C(=O)CCC1CCCC1 (stereo unspecified)	0	·	0	-5	3908
